Compound activity: PubChem, National Center for Advancing Translational Sciences (NCATS)
This is a sample that favours compounds with a hit; in the whole collection about 21% have one here.
Pf growth 48h: P. falciparum growth inhibition at 48 hours (one generation); P. falciparum luciferase growth in erythrocytes, 48 h; actives 5.9% (n = 310,000); Potency, µM (doses to about 28.7 µM), for the others: at the highest dose activity change, negative = inhibition, most hits filed as inhibitors; further: potency means the concentration at half of the fitted maximal effect; on the % scale 0 is the no-effect control and ±100 the full control effect
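Parasite viability was followed by luminescence of a genomically integrated firefly luciferase. Cultures held 0.1% parasitemia at 2% hematocrit (final), incubated under 5% CO2 at 37 C.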
Shiga inhibitor: Shiga toxin inhibition; Vero cells, Shiga toxin protein synthesis inhibition reporter; actives 9.2% (n = 290,000); inhibition, % at 38.7 µM; in the data active means inhibition mostly above about 28%, no sharp cut-off; inactive means mostly below about 43%; further: 0% is about no effect
Sm TGR inh: inhibitors of Schistosoma mansoni thioredoxin glutathione reductase | purified TGR, DTNB reduction, TNB absorbance 405 nm | Q962Y6 | Potency, µM (highest dose often 114 µM), for the others: at the top dose activity change, negative = inhibition, actives largely listed as inhibitors | actives 3% (n = 360,000) | AID 485364; further: potency means the concentration at half of the fitted maximal effect; on the % scale 0 is the no-effect control and ±100 the full control effect; nearly all actives have a fitted effect of over 60% in size
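Kinetic colorimetric format: TGR-catalysed, NADPH-driven DTNB reduction monitored via TNB absorbance. Enzyme dispensed at 20 nM; compound exposure 15 min at room temperature before reaction start.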
Pf growth 96h: P. falciparum growth inhibition at 96 hours; P. falciparum luciferase reporter growth, 96 h; Potency, µM (titrated, usually from 28.7 µM), inactives show at the highest dose activity change, negative = inhibition, actives largely listed as inhibitors; actives 6.9% (n = 320,000); AID 504834; further: potency means the concentration at half of the fitted maximal effect; on the % scale 0 is the no-effect control and ±100 the full control effect
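Readout is luminescence from an integrated firefly luciferase in P. falciparum. Red cells, 2% hematocrit and 0.05% parasitemia final, were cultured with compound through two parasite generations (96 hours) at 37 C, 5% CO2.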
Cycloheximide cs: counter-screen hit for Shiga toxin inhibitors, cycloheximide. cell reporter, cycloheximide protein synthesis inhibition counterscreen. max response, %. actives 12% (n = 300,000); in the data active means max response mostly above about 13%, no sharp cut-off; inactive means mostly below about 14%; further: read at 38.3 µM for the half of the compounds with a filed dose; 0% is about no effect
NS1 inh: influenza NS1 inhibition; Potency, µM (top dose mostly 46.1 µM), without a hit: top-dose activity, positive = more growth; actives 0.4% (n = 270,000); calls by dose curve; further: potency means the concentration at half of the fitted maximal effect; actives are rising curves; nearly all actives have a fitted effect of over 50% in size
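A cell-based growth assay was used: compounds that relieve NS1-induced slow growth of budding yeast raise OD600. Assay medium was yeast nitrogen base with ammonium sulphate and -URA supplement, pH 6.0, with 2% galactose.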
The depositor's hits bear a star; [ ] = another dose, or the depositor's remark. Unless noted, the call rests on the fitted dose curve; in most records, active means well fitted curve in the direction sought with a large enough effect; inconclusive means small, poorly fitted or top-dose-only effect, or another doubt; inactive means no such curve, though single readings can be large; an effect the other way counts as inactive or inconclusive.

Screening CC(CN1CCCCC1)OC(=O)COc1ccc(Br)cc1 (centres undefined) returned Pf growth 48h 25%, Shiga inhibitor -6, Sm TGR inh 5%, Pf growth 96h 0%, Cycloheximide cs -2 and NS1 inh 7%.
CCC1CCCCN1CC(=O)c1c(C)[nH]c2ccccc12 (centres undefined) was read as Pf growth 48h 4%, Shiga inhibitor 22, Sm TGR inh 45µM*, Pf growth 96h -27%, Cycloheximide cs 13 and NS1 inh -2%.
`COc1cc(Br)cc(/C=C/c2ccc3cccc(O)c3n2)c1OC` gave Pf growth 48h inconclusive, Shiga inhibitor -2, Sm TGR inh -3%, Pf growth 96h -6%, Cycloheximide cs -3 and NS1 inh 8%.
Screening COc1ccccc1C(=O)Nc1ccccn1 returned Pf growth 48h 256%, Shiga inhibitor 60*, Sm TGR inh -9%, Pf growth 96h inconclusive, Cycloheximide cs 36* and NS1 inh -4%.
Screening Cc1ccc(Sc2c(C)nn(C(C)(C)C)c2OC(=O)CC(C)C)cc1 returned Sm TGR inh -14%.
For COc1ccc(CN(C(=S)Nc2ccccc2)C2CC(=O)N(c3ccc(F)cc3)C2=O)cc1 (centres undefined) the results were Pf growth 48h inconclusive, Shiga inhibitor 35, Sm TGR inh 4%, Pf growth 96h inconclusive, Cycloheximide cs 31* and NS1 inh 16%.
CN(C)CCCOc1c2ccccc2n(Cc2ccccc2)[n+]1[O-] was read as Shiga inhibitor -12 and Cycloheximide cs -3.
Screening Cc1cc2nc(-c3ccc(SCc4ccc(C#N)cc4)nc3)[nH]c2cc1C returned Pf growth 48h inconclusive, Shiga inhibitor 20, Sm TGR inh -18%, Pf growth 96h 7.4µM*, Cycloheximide cs 15 and NS1 inh 22%.
`CCOC(=O)c1cn(-c2nc(-c3ccc(Cl)cc3)cs2)c2c(F)c(N3CC(C)OC(C)C3)c(F)cc2c1=O` (centres undefined) gave Pf growth 48h inconclusive, Shiga inhibitor 43, Sm TGR inh -21%, Pf growth 96h inconclusive, Cycloheximide cs 4 and NS1 inh 2%.
For CCOC(=O)Nc1ccc2c(c1)N(C(=O)CCN(CC)CC)c1ccccc1S2=O (centres undefined) the results were Pf growth 48h 11%, Shiga inhibitor -7, Sm TGR inh 4.5µM*, Pf growth 96h 82%, Cycloheximide cs 6 and NS1 inh -5%.
O=C(Cn1cc(SCc2c(F)cccc2Cl)c2ccccc21)N1CCCC1 was read as Sm TGR inh -5%.
Screening CN1CCN(C(=O)c2cc3nc(-c4ccc(Cl)cc4)cc(C(F)(F)F)n3n2)CC1 returned Shiga inhibitor -11, Sm TGR inh 1%[11.4 µM], Pf growth 96h 4%, Cycloheximide cs -2 and NS1 inh 6%.
`O=c1c2ccccc2nc(/C=C/c2cccc(Br)c2)n1CCCO` gave Pf growth 48h inconclusive, Shiga inhibitor -14, Sm TGR inh 12%, Pf growth 96h 13µM*, Cycloheximide cs 0 and NS1 inh 8%.
O=C(Nc1cccnc1)c1cc(-c2cccc(Br)c2)nc2ccccc12 was read as Pf growth 48h 3.7µM*, Shiga inhibitor -16, Sm TGR inh -2%, Pf growth 96h 1%, Cycloheximide cs -2 and NS1 inh -3%.
Screening CCCN(CCC)S(=O)(=O)c1cc(Br)cc2c1N(C(=O)CC)CC2 returned Pf growth 48h 1µM*, Shiga inhibitor -2, Sm TGR inh -4%, Pf growth 96h inconclusive, Cycloheximide cs 1 and NS1 inh -105%.
Screening C[n+]1c2n(c3ccccc31)N=C(c1ccc(Cl)cc1)CS2 returned Pf growth 48h -23%, Shiga inhibitor 18, Sm TGR inh -7%, Pf growth 96h 17%, Cycloheximide cs 13 and NS1 inh -26%.
Screening O=C(CC(C(=O)O)c1ccc(Cl)cc1)c1ccc(Br)cc1 (centres undefined) returned Pf growth 48h 42%, Shiga inhibitor 3, Sm TGR inh -3%, Pf growth 96h 29%, Cycloheximide cs 3 and NS1 inh -39%.
Screening CCOC(=O)c1ccc(-c2ccc(C3Nc4ccccc4C(=O)N3O)o2)cc1 (centres undefined) returned Pf growth 48h inconclusive, Shiga inhibitor 145*, Sm TGR inh -24%, Pf growth 96h -89%, Cycloheximide cs 33* and NS1 inh -29%.
Screening O=C(NCc1ccccc1)c1cccc(COc2ccc3c(c2)CCC3)c1 returned Pf growth 48h 278%, Shiga inhibitor 120*, Sm TGR inh 7%, Pf growth 96h -1%, Cycloheximide cs 104* and NS1 inh -11%.
Screening Cn1c(N2CCOCC2)c(/C=N/OC(=O)c2cccnc2Cl)c2ccccc21 returned Pf growth 48h inconclusive, Shiga inhibitor 18, Pf growth 96h 3%, Cycloheximide cs 6 and NS1 inh -3%.
`CCN(CC)C(=O)c1c(NC(=O)c2cccc(C)c2)sc2c1CCC(C)C2` (centres undefined) gave Sm TGR inh -5%.
Screening COc1cc(CC(NC(C)=O)C(=O)NC2CCN(c3nc(OC)nc(OC)n3)CC2)cc(OC)c1 (centres undefined) returned Pf growth 48h 13µM*, Shiga inhibitor -3, Sm TGR inh -15%, Pf growth 96h 5.2µM*, Cycloheximide cs -3 and NS1 inh -4%.
S=C(c1ccc(-c2ccc(Br)cc2)o1)N1CCCCC1 was read as Pf growth 48h 29%, Shiga inhibitor 74, Sm TGR inh 8%, Pf growth 96h 2%, Cycloheximide cs 8 and NS1 inh -56%.
Screening O=C1NC(=S)N(c2ccccc2)C(=O)/C1=C/c1ccco1 returned Pf growth 48h 16%, Sm TGR inh 14µM*, Pf growth 96h -12%, Cycloheximide cs 1 and NS1 inh inconclusive.
`COc1cc2nc(SCc3ccc(C)cc3)n3nc(CCn4nc(C)cc4C)nc3c2cc1OC` gave Sm TGR inh 9%.
O=C(CN1C(=O)C(=O)N(Cc2ccccc2)C1=O)Nc1ccc(OC(F)F)cc1 was read as Pf growth 48h -19%, Sm TGR inh -1% and Pf growth 96h 15%.
Screening CCc1ccc(NC(=O)NC2CCCCCCC2)cc1 returned Pf growth 48h 109%, Shiga inhibitor 119*, Sm TGR inh 0%, Pf growth 96h inconclusive, Cycloheximide cs 53* and NS1 inh -5%.
Screening C/C(=N\NS(=O)(=O)c1ccc(Cl)c([N+](=O)[O-])c1)c1cc2ccccc2o1 returned Shiga inhibitor -11, Sm TGR inh 50µM*, Pf growth 96h 21%, Cycloheximide cs 1 and NS1 inh -12%.
CCc1nc2ccc(C(=O)NCCc3ccc(OC)c(OC)c3)cc2nc1CC was read as Pf growth 48h -11%, Shiga inhibitor 3, Sm TGR inh -3%, Pf growth 96h inconclusive, Cycloheximide cs -6 and NS1 inh -7%.
